From publication PMC7862700, “An all-to-all approach to the identification of sequence-specific readers for epigenetic DNA modifications on cytosine”

Legend:
Test in all cases: DAPPL (digital affinity profiling via proximity ligation, sequencing); 10 mM Tris-HCl pH 7.5, 50 mM NaCl, 1 mM DTT, 4% glycerol, room temperature, 30 min; GST-TFs on glutathione beads, 16-mer random dsDNA library, 0.1% formaldehyde crosslink after washing; high values mean tight binding
Conditions in all cases: protein: recombinant; tags: N-terminal GST; dsDNA, one strand shown
FLI1 = target: T1, FLI1 (Homo sapiens, UniProt Q01543 1-452)
T1 sequence: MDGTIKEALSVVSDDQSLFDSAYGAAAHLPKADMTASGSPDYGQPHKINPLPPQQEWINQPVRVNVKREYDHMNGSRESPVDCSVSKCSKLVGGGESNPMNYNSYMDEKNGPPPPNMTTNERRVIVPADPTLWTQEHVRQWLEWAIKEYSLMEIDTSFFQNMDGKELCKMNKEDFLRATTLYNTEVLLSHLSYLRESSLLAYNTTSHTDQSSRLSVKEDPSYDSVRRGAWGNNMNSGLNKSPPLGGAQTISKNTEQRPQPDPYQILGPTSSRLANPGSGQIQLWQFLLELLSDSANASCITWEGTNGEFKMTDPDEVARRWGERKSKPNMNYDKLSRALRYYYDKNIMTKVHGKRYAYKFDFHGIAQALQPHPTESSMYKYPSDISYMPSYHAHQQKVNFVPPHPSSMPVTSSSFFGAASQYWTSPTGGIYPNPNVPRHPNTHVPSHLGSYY
In short: (§1)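 Human transcription factors fused to GST were expressed in yeast, captured on glutathione beads, given DNA barcodes and pooled with a GST-only negative control. Pools were incubated with 200 nmole of a 16-mer random double-stranded DNA library in Tris/NaCl/DTT/glycerol buffer at room temperature for 30 min. They were then washed, crosslinked with 0.1% formaldehyde, proximity-ligated (BsaI/T4 ligase, 1 h, 37 °C), PCR-amplified and sequenced on an Illumina NextSeq500. Binding signal is each 6-mer's read frequency for a factor divided by its frequency for the GST control.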

ELK1 = target: T2, ELK1 (Homo sapiens, UniProt P19419 1-428)
T2 sequence: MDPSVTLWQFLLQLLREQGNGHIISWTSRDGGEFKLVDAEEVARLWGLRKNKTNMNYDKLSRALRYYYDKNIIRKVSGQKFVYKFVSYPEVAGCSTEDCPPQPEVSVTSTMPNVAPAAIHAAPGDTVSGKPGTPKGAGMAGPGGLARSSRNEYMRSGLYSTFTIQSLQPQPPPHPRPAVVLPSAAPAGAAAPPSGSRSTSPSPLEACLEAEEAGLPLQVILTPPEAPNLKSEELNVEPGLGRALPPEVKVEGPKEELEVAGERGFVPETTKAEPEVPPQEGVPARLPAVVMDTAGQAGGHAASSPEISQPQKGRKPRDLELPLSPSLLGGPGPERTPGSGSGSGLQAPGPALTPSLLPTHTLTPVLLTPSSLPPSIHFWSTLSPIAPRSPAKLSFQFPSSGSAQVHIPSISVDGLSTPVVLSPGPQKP
In short: as §1

GABPA = target: T3, GABPA (Homo sapiens, UniProt Q06546 1-454)
T3 sequence: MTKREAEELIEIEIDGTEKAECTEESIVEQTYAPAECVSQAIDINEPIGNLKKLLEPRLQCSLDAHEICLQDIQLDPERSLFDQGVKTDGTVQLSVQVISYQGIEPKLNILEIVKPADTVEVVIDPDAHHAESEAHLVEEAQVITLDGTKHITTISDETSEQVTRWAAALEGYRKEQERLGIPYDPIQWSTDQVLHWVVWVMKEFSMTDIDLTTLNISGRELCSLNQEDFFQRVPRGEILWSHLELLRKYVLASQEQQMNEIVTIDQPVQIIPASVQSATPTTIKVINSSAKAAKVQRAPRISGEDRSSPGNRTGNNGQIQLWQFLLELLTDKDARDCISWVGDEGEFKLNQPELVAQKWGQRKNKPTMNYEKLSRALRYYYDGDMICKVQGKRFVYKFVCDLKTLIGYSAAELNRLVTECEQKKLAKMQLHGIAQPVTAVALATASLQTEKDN
In short: as §1

ERG = target: T4, ERG (Homo sapiens, UniProt P11308 1-479)
T4 sequence: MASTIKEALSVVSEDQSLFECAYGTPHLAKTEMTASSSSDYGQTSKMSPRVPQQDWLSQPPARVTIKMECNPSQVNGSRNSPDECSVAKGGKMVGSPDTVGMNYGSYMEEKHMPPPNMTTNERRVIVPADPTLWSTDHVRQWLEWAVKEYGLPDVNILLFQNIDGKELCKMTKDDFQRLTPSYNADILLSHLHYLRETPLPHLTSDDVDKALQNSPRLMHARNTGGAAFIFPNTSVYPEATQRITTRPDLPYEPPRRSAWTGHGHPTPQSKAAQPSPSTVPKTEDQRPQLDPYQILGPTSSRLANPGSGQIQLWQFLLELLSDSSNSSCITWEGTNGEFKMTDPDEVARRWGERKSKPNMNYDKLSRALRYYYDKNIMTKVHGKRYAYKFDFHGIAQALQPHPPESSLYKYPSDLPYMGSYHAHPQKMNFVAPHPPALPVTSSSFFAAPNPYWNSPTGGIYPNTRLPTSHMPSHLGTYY
In short: as §1

ELF1 = ELF1 (Homo sapiens, UniProt P32519 1-619)
Chain of ELF1 (P32519 whole entry): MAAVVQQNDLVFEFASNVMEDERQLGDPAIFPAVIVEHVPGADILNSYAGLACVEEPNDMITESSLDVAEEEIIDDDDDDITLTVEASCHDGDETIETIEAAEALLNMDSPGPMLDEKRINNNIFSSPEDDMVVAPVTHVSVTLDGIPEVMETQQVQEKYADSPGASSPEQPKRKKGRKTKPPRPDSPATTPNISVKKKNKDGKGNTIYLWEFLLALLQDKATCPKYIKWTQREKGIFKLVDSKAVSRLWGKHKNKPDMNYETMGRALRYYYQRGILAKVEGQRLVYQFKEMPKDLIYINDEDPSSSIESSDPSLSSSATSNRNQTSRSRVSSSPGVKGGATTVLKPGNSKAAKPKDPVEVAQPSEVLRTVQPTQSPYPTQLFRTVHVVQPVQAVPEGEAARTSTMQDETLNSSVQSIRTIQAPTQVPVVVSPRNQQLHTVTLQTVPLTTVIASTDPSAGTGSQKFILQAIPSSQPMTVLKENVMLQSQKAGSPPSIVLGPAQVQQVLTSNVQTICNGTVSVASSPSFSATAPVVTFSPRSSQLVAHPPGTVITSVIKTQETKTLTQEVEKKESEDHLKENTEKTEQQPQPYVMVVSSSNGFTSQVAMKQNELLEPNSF
In short: as §1

EHF = target: T5, EHF (Homo sapiens, UniProt Q9NZC4 1-300)
T5 sequence: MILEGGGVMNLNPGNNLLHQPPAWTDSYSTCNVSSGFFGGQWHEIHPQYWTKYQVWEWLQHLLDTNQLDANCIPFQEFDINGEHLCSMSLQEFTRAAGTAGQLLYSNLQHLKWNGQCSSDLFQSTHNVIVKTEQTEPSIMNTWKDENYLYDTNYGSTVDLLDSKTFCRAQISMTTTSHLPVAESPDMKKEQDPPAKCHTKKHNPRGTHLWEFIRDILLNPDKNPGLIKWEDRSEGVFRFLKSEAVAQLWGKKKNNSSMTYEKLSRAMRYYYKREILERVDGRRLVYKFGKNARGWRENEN
In short: as §1

SPIB = SPIB (Homo sapiens, UniProt Q01892 1-262)
Chain of SPIB (Q01892 whole entry): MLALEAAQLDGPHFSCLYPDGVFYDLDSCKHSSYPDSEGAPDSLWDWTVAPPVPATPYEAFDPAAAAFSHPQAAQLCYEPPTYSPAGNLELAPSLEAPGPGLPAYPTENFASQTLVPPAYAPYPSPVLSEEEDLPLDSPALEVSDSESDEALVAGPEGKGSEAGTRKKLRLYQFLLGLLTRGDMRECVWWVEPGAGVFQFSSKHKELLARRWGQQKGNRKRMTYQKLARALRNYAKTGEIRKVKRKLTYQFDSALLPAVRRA
In short: as §1

ELK3 = target: T6, ELK3 (Homo sapiens, UniProt P41970 1-407)
T6 sequence: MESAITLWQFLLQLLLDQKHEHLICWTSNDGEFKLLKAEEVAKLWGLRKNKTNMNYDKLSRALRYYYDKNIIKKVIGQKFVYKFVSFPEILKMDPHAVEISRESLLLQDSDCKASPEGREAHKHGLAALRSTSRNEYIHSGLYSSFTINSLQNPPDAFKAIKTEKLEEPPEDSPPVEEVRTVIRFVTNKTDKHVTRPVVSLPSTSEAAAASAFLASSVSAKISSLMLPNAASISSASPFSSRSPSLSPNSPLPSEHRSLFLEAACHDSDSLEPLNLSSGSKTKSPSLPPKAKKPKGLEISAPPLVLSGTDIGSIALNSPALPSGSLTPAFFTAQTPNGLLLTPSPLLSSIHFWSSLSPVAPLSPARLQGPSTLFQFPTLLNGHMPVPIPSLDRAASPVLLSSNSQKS
In short: as §1

SPIC = target: T7, SPIC (Homo sapiens, UniProt Q8N5J4 1-248)
T7 sequence: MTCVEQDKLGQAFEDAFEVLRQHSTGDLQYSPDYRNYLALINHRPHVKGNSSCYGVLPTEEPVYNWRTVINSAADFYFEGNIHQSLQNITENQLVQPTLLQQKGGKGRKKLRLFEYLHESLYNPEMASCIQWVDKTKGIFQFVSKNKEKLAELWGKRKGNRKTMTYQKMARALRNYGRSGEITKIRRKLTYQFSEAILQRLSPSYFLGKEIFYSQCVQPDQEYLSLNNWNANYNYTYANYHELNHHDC
In short: as §1

ELK4 = target: T8, ELK4 (Homo sapiens, UniProt P28324-2 1-405)
T8 sequence: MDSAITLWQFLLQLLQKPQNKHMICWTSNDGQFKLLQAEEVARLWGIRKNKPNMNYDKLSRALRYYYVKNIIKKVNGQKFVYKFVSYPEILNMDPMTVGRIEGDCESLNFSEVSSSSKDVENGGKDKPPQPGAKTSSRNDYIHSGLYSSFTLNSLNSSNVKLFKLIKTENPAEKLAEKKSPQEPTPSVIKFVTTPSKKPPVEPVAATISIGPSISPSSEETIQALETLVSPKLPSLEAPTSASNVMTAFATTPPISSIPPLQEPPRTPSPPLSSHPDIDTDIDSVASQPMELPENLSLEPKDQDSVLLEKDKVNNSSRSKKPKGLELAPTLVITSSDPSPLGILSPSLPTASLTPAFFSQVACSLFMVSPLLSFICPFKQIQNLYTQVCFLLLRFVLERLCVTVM
In short: as §1

ELF3 = target: T9, ELF3 (Homo sapiens, UniProt P78545 1-371)
T9 sequence: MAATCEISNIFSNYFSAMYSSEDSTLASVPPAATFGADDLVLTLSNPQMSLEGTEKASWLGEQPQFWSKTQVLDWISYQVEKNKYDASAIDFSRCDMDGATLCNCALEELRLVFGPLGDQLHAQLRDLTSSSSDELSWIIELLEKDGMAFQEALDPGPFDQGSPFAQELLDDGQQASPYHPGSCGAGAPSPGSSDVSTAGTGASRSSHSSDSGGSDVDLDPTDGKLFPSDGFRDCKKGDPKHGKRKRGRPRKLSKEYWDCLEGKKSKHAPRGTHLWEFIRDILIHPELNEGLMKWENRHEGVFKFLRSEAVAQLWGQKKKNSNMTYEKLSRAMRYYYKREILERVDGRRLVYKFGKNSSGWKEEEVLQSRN
In short: as §1

ETV1 = ETV1 (Homo sapiens, UniProt P50549 1-477)
Chain of ETV1 (P50549 whole entry): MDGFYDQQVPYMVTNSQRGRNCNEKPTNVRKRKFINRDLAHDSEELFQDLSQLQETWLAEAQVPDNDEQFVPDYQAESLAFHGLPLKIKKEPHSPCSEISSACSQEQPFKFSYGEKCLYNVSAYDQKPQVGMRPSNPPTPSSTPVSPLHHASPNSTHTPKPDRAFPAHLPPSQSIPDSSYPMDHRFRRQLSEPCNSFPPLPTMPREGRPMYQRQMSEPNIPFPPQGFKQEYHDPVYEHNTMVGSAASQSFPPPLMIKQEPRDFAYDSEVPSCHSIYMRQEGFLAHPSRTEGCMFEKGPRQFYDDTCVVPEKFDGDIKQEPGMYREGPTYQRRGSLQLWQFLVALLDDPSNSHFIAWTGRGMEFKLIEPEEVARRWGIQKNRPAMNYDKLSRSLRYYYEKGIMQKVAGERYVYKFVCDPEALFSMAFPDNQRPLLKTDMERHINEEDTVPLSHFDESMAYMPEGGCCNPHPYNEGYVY
In short: as §1

ETV3L = target: T10, ETV3L (Homo sapiens, UniProt Q6ZN32 1-361)
T10 sequence: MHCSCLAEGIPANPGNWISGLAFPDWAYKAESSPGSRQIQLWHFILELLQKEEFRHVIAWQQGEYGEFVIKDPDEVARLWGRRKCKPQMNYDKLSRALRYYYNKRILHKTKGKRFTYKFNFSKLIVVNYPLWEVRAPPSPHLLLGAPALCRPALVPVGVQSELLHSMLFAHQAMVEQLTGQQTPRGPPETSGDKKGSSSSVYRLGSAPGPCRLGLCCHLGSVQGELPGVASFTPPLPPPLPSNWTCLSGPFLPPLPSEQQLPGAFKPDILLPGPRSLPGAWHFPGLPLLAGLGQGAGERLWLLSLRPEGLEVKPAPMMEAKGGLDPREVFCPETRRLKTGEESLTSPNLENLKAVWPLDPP
In short: as §1

ETV7 = target: T11, ETV7 (Homo sapiens, UniProt Q9Y603 1-341)
T11 sequence: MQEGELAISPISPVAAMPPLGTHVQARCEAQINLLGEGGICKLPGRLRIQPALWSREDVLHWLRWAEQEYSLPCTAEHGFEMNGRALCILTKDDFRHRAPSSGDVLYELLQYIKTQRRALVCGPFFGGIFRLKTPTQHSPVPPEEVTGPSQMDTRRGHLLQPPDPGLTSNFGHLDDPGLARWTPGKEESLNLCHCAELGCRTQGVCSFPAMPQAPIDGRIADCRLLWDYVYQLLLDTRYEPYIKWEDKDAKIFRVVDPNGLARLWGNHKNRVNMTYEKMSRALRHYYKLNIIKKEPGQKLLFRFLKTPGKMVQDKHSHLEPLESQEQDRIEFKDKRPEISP
In short: as §1

ETV3 = target: T12, ETV3 (Homo sapiens, UniProt P41162-2 1-143)
T12 sequence: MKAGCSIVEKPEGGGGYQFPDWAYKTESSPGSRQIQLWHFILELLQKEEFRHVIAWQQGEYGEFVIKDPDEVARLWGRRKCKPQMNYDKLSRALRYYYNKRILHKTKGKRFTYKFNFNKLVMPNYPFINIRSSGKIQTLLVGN
In short: as §1

ETV6 = ETV6 (Homo sapiens, UniProt P41212 1-452)
Chain of ETV6 (P41212 whole entry): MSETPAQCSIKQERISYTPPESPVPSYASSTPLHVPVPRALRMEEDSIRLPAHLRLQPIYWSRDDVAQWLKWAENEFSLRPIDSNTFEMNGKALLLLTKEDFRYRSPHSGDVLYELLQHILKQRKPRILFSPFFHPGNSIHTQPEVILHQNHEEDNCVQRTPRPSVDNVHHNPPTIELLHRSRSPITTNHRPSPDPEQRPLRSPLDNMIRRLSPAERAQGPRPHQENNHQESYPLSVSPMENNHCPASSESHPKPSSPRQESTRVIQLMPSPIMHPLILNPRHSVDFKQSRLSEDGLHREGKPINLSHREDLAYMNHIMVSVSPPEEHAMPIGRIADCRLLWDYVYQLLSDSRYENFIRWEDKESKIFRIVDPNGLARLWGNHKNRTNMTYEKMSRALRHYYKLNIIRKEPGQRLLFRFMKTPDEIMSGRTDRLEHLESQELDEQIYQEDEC
In short: as §1

In the case of TAAAGG, the binding signal (FLI1) is reported as 1.04 fold enrichment (6-mer frequency, TF over GST control), the binding signal (ELK1) is reported as 1.03 fold enrichment (6-mer frequency, TF over GST control) and the binding signal (GABPA) is reported as 1.03 fold enrichment (6-mer frequency, TF over GST control). For the same sequence, the binding signal (ERG) was 1.03 fold enrichment (6-mer frequency, TF over GST control), the binding signal (ELF1) was 1.08 fold enrichment (6-mer frequency, TF over GST control) and the binding signal (EHF) was 1.12 fold enrichment (6-mer frequency, TF over GST control). For the same sequence, the binding signal (SPIB) was 1.03 fold enrichment (6-mer frequency, TF over GST control), the binding signal (ELK3) was 1.1 fold enrichment (6-mer frequency, TF over GST control) and the binding signal (SPIC) was 1.11 fold enrichment (6-mer frequency, TF over GST control). For the same sequence, the binding signal (ELK4) was 1.07 fold enrichment (6-mer frequency, TF over GST control), the binding signal (ELF3) was 1.1 fold enrichment (6-mer frequency, TF over GST control) and the binding signal (ETV1) was 1.03 fold enrichment (6-mer frequency, TF over GST control). For the same sequence, the binding signal (ETV3L) was 1.04 fold enrichment (6-mer frequency, TF over GST control), the binding signal (ETV7) was 1.09 fold enrichment (6-mer frequency, TF over GST control) and the binding signal (ETV3) was 1.09 fold enrichment (6-mer frequency, TF over GST control). For the same sequence, the binding signal (ETV6) was 1.07 fold enrichment (6-mer frequency, TF over GST control).
